{"source": "the supplement of paper PMC9262897", "about": "“Low-cost anti-mycobacterial drug discovery using engineered E. coli” (Nature Communications, 2022)", "note": "Structures can show the parent of a compound that is named as a salt. ± gives the standard deviation of the averaged measurements.", "data": [{"test_system": "E. coli TESEC Alr+ wild-type control", "experiment": "growth (OD600 after 10 h); higher = more growth (less inhibition)", "details": "compound 0.1 mM; raw OD600 reference: median of DMSO wells 0.49, cell-free background 0.052", "description": "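TESEC Mtb Alr E. coli (ΔaraC ΔtolC ΔentC Δalr ΔdadX, arabinose-inducible Mtb Alr) or the Alr+ wild-type control strain, grown in defined M9-fructose medium without D-alanine in 96-well plates with Prestwick library compounds at 0.1 mM and 1% DMSO. Low Alr induction is 0.1 µM arabinose and high induction is 10 mM arabinose.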", "values": [{"smiles": "C[C@]12CC[C@@H](O)C[C@H]1CC[C@@H]1[C@@H]2CC[C@]2(C)C(=O)CC[C@@H]12", "note": "[3-alpha-Hydroxy-5-beta-androstan-17-one]", "growth": "0.262 ± 0.011"}, {"smiles": "CN(C)[C@@H]1C(=O)C(C(N)=O)=C(O)[C@@]2(O)C(=O)C3=C(O)c4c(O)cccc4[C@@](C)(O)[C@H]3[C@H](O)[C@@H]12", "note": "[Oxytetracycline dihydrate]", "growth": "0.0551 ± 0.00064"}, {"smiles": "COP(=O)(OC)C(O)C(Cl)(Cl)Cl", "note": "(stereo not given) [Trichlorfon]", "growth": "0.505 ± 0.046"}, {"smiles": "O=c1[nH]oc2c1CCNC2", "note": "[THIP Hydrochloride]", "growth": "0.539 ± 0.087"}, {"smiles": "CC(=O)O[C@H]1CC[C@@]2(C)C(=CC[C@@H]3[C@@H]2CC[C@]2(C)C(=O)CC[C@@H]32)C1", "note": "[Dehydroisoandosterone 3-acetate]", "growth": "0.253 ± 0.0042"}, {"smiles": "O=[N+]([O-])O[C@H]1CO[C@H]2[C@@H]1OC[C@H]2O[N+](=O)[O-]", "note": "[Isosorbide dinitrate]", "growth": "0.474 ± 0.092"}, {"smiles": "C#C[C@]1(O)CC[C@H]2[C@@H]3CCC4=CC(=O)CCC4=C3C=C[C@@]21CC", "note": "[Gestrinone]", "growth": "0.287 ± 0.011"}, {"smiles": "CCOC(=O)c1cncn1[C@H](C)c1ccccc1", "note": "[Etomidate]", "growth": "0.397 ± 0.013"}, {"smiles": "CCCC(C)(COC(N)=O)COC(=O)NC(C)C", "note": "(stereo not given) [Carisoprodol]", "growth": "0.594 ± 0.082"}, {"smiles": "C[C@]12N[C@H](Cc3ccccc31)c1ccccc12", "note": "[Dizocilpine maleate]", "growth": "0.54 ± 0.094"}, {"smiles": "C=C(C)[C@@H]1[C@H]2OC(=O)[C@@H]1[C@]1(O)C[C@H]3O[C@]34C(=O)O[C@H]2[C@]14C", "note": "[Picrotoxinin]", "growth": "0.479 ± 0.082"}, {"smiles": "C1CCc2nnnn2CC1", "note": "[Pentylenetetrazole]", "growth": "0.46 ± 0.054"}, {"smiles": "O=C1CC[C@@]2(O)[C@H]3Cc4ccc(O)c5c4[C@@]2(CCN3CC2CC2)[C@H]1O5", "note": "[Naltrexone hydrochloride dihydrate]", "growth": "0.496 ± 0.022"}, {"smiles": "Cc1cc(C(C#N)c2ccc(Cl)cc2)c(Cl)cc1NC(=O)c1cc(I)cc(I)c1O", "note": "(stereo not given) [Closantel]", "growth": "0.128 ± 0.012"}, {"smiles": "COc1ccc(CCN)cc1OC", "note": "[Homoveratrylamine]", "growth": "0.563 ± 0.069"}, {"smiles": "C[C@]12CC[C@H](O)C[C@H]1CC[C@@H]1[C@@H]2CC[C@]2(C)[C@@H](C3=CC(=O)OC3)CC[C@]12O", "note": "[Digitoxigenin]", "growth": "0.439 ± 0.016"}, {"smiles": "CC(=O)[C@H]1CC[C@H]2[C@@H]3CC[C@H]4C[C@H](O)CC[C@]4(C)[C@H]3C(=O)C[C@]12C", "note": "[Alfaxalone]", "growth": "0.3925 ± 0.0021"}, {"smiles": "CCC(=O)O[C@H]1CC[C@H]2[C@@H]3CCC4=CC(=O)CC[C@]4(C)[C@H]3CC[C@]12C", "note": "[Testosterone propionate]", "growth": "0.351 ± 0.039"}, {"smiles": "CN(C)[C@@H]1C(=O)C(C(N)=O)=C(O)[C@@]2(O)C(=O)C3=C(O)c4c(O)ccc(Cl)c4[C@@](C)(O)[C@H]3C[C@@H]12", "note": "[Chlortetracycline hydrochloride]", "growth": "0.0491 ± 0.00036"}, {"smiles": "C[C@]12CC[C@H]3[C@@H](CCC4=CC(=O)CC[C@@H]43)[C@@H]1CC[C@@H]2O", "note": "[Nandrolone]", "growth": "0.423 ± 0.015"}, {"smiles": "CN(C)[C@@H]1C(=O)C(C(N)=O)=C(O)[C@@]2(O)C(=O)C3=C(O)c4c(O)cccc4[C@@](C)(O)[C@H]3C[C@@H]12", "note": "[Tetracycline hydrochloride]", "growth": "0.0518 ± 0.0007"}, {"smiles": "CC(=O)O[C@H]1C[C@@H]2CC[C@@H]3[C@H](CC[C@@]4(C)[C@H]3C[C@H]([N+]3(C)CCCCC3)[C@@H]4OC(C)=O)[C@@]2(C)C[C@@H]1[N+]1(C)CCCCC1", "note": "[Pancuronium bromide]", "growth": "0.506 ± 0.021"}, {"smiles": "C[C@]12CC[C@@H](O)C[C@@H]1CC[C@@H]1[C@@H]2CC[C@]2(C)C(=O)CC[C@@H]12", "note": "[Androsterone]", "growth": "0.291 ± 0.016"}, {"smiles": "CC(=O)O[C@H]1C[C@H](O[C@H]2[C@@H](O)C[C@H](O[C@H]3[C@@H](O)C[C@H](O[C@H]4CC[C@@]5(C)[C@H](CC[C@@H]6[C@@H]5C[C@@H](O)[C@]5(C)[C@@H](C7=CC(=O)OC7)CC[C@]65O)C4)O[C@@H]3C)O[C@@H]2C)O[C@H](C)[C@H]1O[C@@H]1O[C@H](CO)[C@@H](O)[C@H](O)[C@H]1O", "note": "[Lanatoside C]", "growth": "0.528 ± 0.096"}, {"smiles": "O=c1[nH]c2ccccc2n1CCCN1CCC(n2c(=O)[nH]c3cc(Cl)ccc32)CC1", "note": "[Domperidone]", "growth": "0.406 ± 0.011"}, {"smiles": "CC[C@@H](CO)NC(=O)[C@@H]1C=C2c3cccc4[nH]cc(c34)C[C@H]2N(C)C1", "note": "[Methylergometrine maleate]", "growth": "0.523 ± 0.018"}, {"smiles": "Clc1ccc(C(OCCN2CCCCC2)c2ccccc2)cc1", "note": "(stereo not given) [Cloperastine hydrochloride]", "growth": "0.413 ± 0.033"}, {"smiles": "NC(=O)C[S+]([O-])C(c1ccccc1)c1ccccc1", "note": "(stereo not given) [Modafinil]", "growth": "0.634 ± 0.016"}, {"smiles": "CC(C)C[C@H](CN)CC(=O)O", "note": "[Pregabalin]", "growth": "0.614 ± 0.019"}, {"smiles": "C[C@@H]1CN([C@H]2CC[C@](C#N)(c3ccc(F)cc3)CC2)CC[C@]1(C(=O)O)c1ccccc1", "note": "[Levocabastine hydrochloride]", "growth": "0.49 ± 0.026"}, {"smiles": "C[C@@H]1CC[C@H]2[C@@H](C)C(=O)O[C@@H]3O[C@@]4(C)CC[C@@H]1[C@]32OO4", "note": "[Artemisinin]", "growth": "0.33 ± 0.0069"}, {"smiles": "C[C@@H]1O[C@@H](O[C@@H]2C=C3CC[C@@H]4[C@H](CC[C@]5(C)[C@@H](c6ccc(=O)oc6)CC[C@]45O)[C@@]3(C)CC2)[C@H](O)[C@H](O)[C@H]1O", "note": "[Proscillaridin A]", "growth": "0.626 ± 0.018"}, {"smiles": "C[C@]12CC[C@@H]3c4ccc(OC(=O)N(CCCl)CCCl)cc4CC[C@H]3[C@@H]1CC[C@@H]2O", "note": "[Estramustine]", "growth": "0.399 ± 0.008"}, {"smiles": "COc1ccc(CCN2CCC(Nc3nc4ccccc4n3Cc3ccc(F)cc3)CC2)cc1", "note": "[Astemizole]", "growth": "0.0478 ± 0.00075"}, {"smiles": "COc1ccc(OC)c(C(O)C(C)N)c1", "note": "(stereo not given) [Methoxamine hydrochloride]", "growth": "0.458 ± 0.037"}, {"smiles": "CC(C)(N)Cc1ccccc1", "note": "[Phentermine hydrochloride]", "growth": "0.603 ± 0.13"}, {"smiles": "CN1[C@@H]2C[C@@H](OC(=O)[C@H](CO)c3ccccc3)C[C@H]1[C@@H]1O[C@@H]12", "note": "[Scopolamine hydrochloride]", "growth": "0.469 ± 0.026"}, {"smiles": "CN1CCC2(C)c3cc(O)ccc3N(C)C12", "note": "(single isomer, unassigned; (-)) [(-)-Eseroline fumarate salt]", "growth": "0.577 ± 0.095"}, {"smiles": "C=CCN1CC[C@]23c4c5ccc(O)c4O[C@H]2C(=O)CC[C@@]3(O)[C@H]1C5", "note": "[Naloxone hydrochloride]", "growth": "0.479 ± 0.016"}, {"smiles": "NCC(CC(=O)O)c1ccc(Cl)cc1", "note": "(racemic) [Baclofen (R,S)]", "growth": "0.456 ± 0.038"}]}]}
